Reference: PubChem BioAssay (NCI)
About 83,000 compounds went through this panel and 20% of them were active in at least one assay; those are over-represented in the sample as a whole.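 The endpoint reported here, percent growth, reads 100 for growth as untreated, 0 for no net growth and -100 for all cells dead.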 A number with no mark means an inactive call. Activity calls are given as the source filed them. How the source made its calls: active means growth percent below 10; inactive means the rest.

Test system: MDA-MB-435 melanoma
Assay: NCI-60 one-dose screen, 48 h (100 = growth as untreated, 0 = no growth, -100 = all killed)
Conditions: 10 µM unless noted

With CCN1C(=O)N(CC)C2NNC(Sc3c(C(=O)O)c4ccccc4n(C4CCCC4)c3=O)=NC21 (stereo not given) the growth was -29.3% (active).
For C/C(=N\N=C1/C(=O)Nc2ccccc21)c1ccc2c(c1)Nc1ccccc1S2, the growth was -52.5% (active).
For Cc1nc(Nc2ccccn2)sc1C(=O)CC(SCC(=O)Nc1ccc(Cl)cc1)c1ccccc1F (stereo not given), the growth was -60% (active).
In the case of Cc1ccc(-n2c(-c3cc4ccccc4nc3Cl)noc2=O)cc1, the growth is reported as 6.44% (active).
Cc1ccc(/C=C/c2n(Cc3ccc4ccccc4c3)c3ccccc3[n+]2Cc2ccc3ccccc3c2)cc1 was tested, and the growth was -78.2% (active).
For Brc1ccc(-c2n(Cc3ccc4ccccc4c3)c(-c3ccccc3)c(-c3ccccc3)[n+]2Cc2ccc3ccccc3c2)cc1, the growth was -91% (active).
In the case of COc1ccc2[nH]cc(-c3nc(N)nnc3-c3cn(C)c4ncccc34)c2c1, the growth is reported as -1.52% (active).

Going from O=c1[nH]c2ccccc2cc1CSc1cccc(Nc2nccc(-c3ccc4ccccc4c3)n2)c1 to Cc1ccc(-c2nc(Nc3ccccc3S(N)(=O)=O)c3ccccc3n2)cc1, the growth falls from 87.9% to 85.4%.

First: O=C(c1ccc(OCCN2CCOCC2)cc1)C1[C@H](c2ccc(Cl)cc2)[C@@H](c2ccccc2)NC12C(=O)Nc1ccc(Cl)cc12 (stereo not given in full)
Second: COc1ccc(N2N=C(c3ccc4c(c3)OCO4)CC2c2cccc(NC(=O)CCNS(=O)(=O)c3ccc(Cl)cc3)c2)cc1 (stereo not given)
The growth of the first is higher: 42% for the first, 41.1% for the second.

Compared with CCN(CC)c1ccc(/C=N/Nc2nc(-c3ccc(Br)cc3)cs2)c(O)c1, CCCCSc1nc(NCCc2c[nH]c3ccccc23)c(C#N)c(-c2ccc(F)cc2)n1 is higher in growth: 64.5% for the first, 73.1% for the second.

Compared with COc1ccc(NC(=O)[C@@H](N)Cc2ccccc2)cc1C(=O)Nc1cccc(C2CC(=O)c3c(cc(OC)c(OC)c3OC)O2)c1 (stereo not given in full), COc1ccc(NC(=O)[C@H](CO)NC(=O)OC(C)(C)C)cc1C(=O)Nc1cccc(C2CC(=O)c3c(cc(OC)c(OC)c3OC)O2)c1 (stereo not given in full) is lower in growth: 56.8% for the first, 41.1% for the second.

Compared with Cc1cccc(NC(=O)CN2CCN(c3ncnc4c3cnn4-c3ccccc3)CC2)c1, Cc1cc(=O)oc2cc(OCCCCOc3ccc(/C=C/C(=O)Nc4ccccc4N)cc3)ccc12 is lower in growth: 93.4% for the first, 78.3% for the second.

Compared with Cc1ccc(-c2nc(C#N)c(S(=O)(=O)N3CCN(S(=O)(=O)c4ccc(Cl)cc4)CC3)o2)cc1, Cc1ccc(C(=O)C(c2c[nH]c3ccccc23)c2c[nH]c3ccccc23)cc1 is lower in growth: 94.8% for the first, 19.4% for the second.

Compared with COC(=O)/C=C/c1cccc2c1C(=O)NC(C)(c1cc3ccccc3oc1=O)N2 (stereo not given), CC(/C=C1\SC(=S)N(CCCC(=O)NC(CC(C)C)C(=O)O)C1=O)=C\c1ccccc1 (stereo not given) is higher in growth: 78.2% for the first, 94.8% for the second.

Going from O=C(/C=C/c1ccc(O)c(O)c1)NC1CCOC1O (stereo not given) to CC1(C)CC[C@]2(C(=O)O)CC[C@]3(C)C(=CCC4[C@@]5(C)C[C@@H](O)[C@@H]6OC(c7ccccc7Br)OC[C@@]6(C)C5CC[C@]43C)C2C1 (stereo not given in full), the growth falls from 101% to 28%.

First: Cn1cc(-c2nc(N)nnc2-c2c[nH]c3ccc(Br)cc23)c2cccnc21
Second: CCCSc1nc(NCCc2c[nH]c3ccccc23)c(C#N)c(-c2ccc(OC)cc2)n1
The growth of the first is lower: 12% for the first, 62.5% for the second.

Going from CC(=O)OC[C@@]1(C)C2CC[C@]3(C)C(CC=C4C5CC(C)(C)CC[C@]5(C(=O)Nc5cccc(C)c5)CC[C@]43C)[C@@]2(C)C[C@@H](OC(C)=O)[C@@H]1OC(C)=O (stereo not given in full) to CCOC(=O)C(N=Nc1ccc(S(=O)(=O)N=C(N)N)cc1)C(C)=O (stereo not given), the growth rises from 48.2% to 105%.

Test system: SW-620 colon
Assay: as above
Conditions: 10 µM unless noted

First: C#CCOc1cc(N(CC)CC)ccc1C(C(=O)NC(C)(C)C)N(C(=O)C1CCc2cc(F)ccc2O1)c1ccc(F)c(Cl)c1 (stereo not given)
Second: COc1ccc(NC(=O)[C@H](CO)NC(=O)OC(C)(C)C)cc1C(=O)Nc1cccc(C2CC(=O)c3c(cc(OC)c(OC)c3OC)O2)c1 (stereo not given in full)
The growth of the first is higher: 74.3% for the first, 73.9% for the second.

Compared with COc1cc2c(c(OC)c1OC)C(=O)CC(c1cccc(NC(=O)c3cc(NC(=O)[C@@H](N)CO)ccc3C)c1)O2 (stereo not given in full), COc1ccc(NC(=O)[C@@H](N)Cc2ccccc2)cc1C(=O)Nc1cccc(C2CC(=O)c3c(cc(OC)c(OC)c3OC)O2)c1 (stereo not given in full) is lower in growth: 119% for the first, 50.9% for the second.

First: O=C(O)Cn1c(O)c(/C=C2/C=c3cc4c(cc3=NC2=O)OCCO4)sc1=S
Second: COc1ccc(N2N=C(c3ccc4c(c3)OCO4)CC2c2cccc(NC(=O)CCCNS(=O)(=O)c3ccc(F)cc3)c2)cc1 (stereo not given)
The growth of the first is higher: 113% for the first, 86.2% for the second.

First: CC(C)CSc1nc(NCCc2c[nH]c3ccccc23)c(C#N)c(-c2ccc(Cl)cc2)n1
Second: CCCSc1nc(NCCc2c[nH]c3ccccc23)c(C#N)c(-c2ccc(OC)cc2)n1
The growth of the first is lower: 24.9% for the first, 42.5% for the second.

First: C=C1CCC2C3(C)COC(c4ccccc4)OC3CCC2(C)C1CC(Sc1ccccc1)C1=CCOC1=O (stereo not given)
Second: CC1(C)CC[C@]2(C(=O)O)CC[C@]3(C)C(=CCC4[C@@]5(C)C[C@@H](O)[C@@H]6OC(c7cccc(Br)c7)OC[C@@]6(C)C5CC[C@]43C)C2C1 (stereo not given in full)
The growth of the first is lower: 14.8% for the first, 25% for the second.

First: O=C1c2c(c3c4cc(F)ccc4oc3c3[nH]c4ccc(Br)cc4c23)C(=O)N1O
Second: Cn1cc(-c2nc(N)nnc2-c2c[nH]c3ccc(Br)cc23)c2cccnc21
The growth of the first is lower: 34.9% for the first, 39.9% for the second.

Going from CN(C)CCn1c2ccccc2c2nc3cc(C(F)(F)F)ccc3nc21 to Cc1ccc(-n2c(-c3cc4ccccc4nc3Cl)noc2=O)cc1, the growth rises from 22.5% to 68.9%.

Going from CCN1C(=O)N(CC)C2NNC(Sc3c(C(=O)O)c4ccccc4n(C4CCCC4)c3=O)=NC21 (stereo not given) to Cc1cccc(NC(=O)CN2CCN(c3ncnc4c3cnn4-c3ccccc3)CC2)c1, the growth rises from 30.6% to 92%.

Compared with O=c1[nH]c2ccccc2cc1CSc1cccc(Nc2nccc(-c3ccc4ccccc4c3)n2)c1, Cc1ccc(-c2nc(Nc3ccccc3S(N)(=O)=O)c3ccccc3n2)cc1 is lower in growth: 105% for the first, 85.8% for the second.

First: O=C(c1ccc(OCCN2CCOCC2)cc1)C1[C@H](c2ccc(Cl)cc2)[C@@H](c2ccccc2)NC12C(=O)Nc1ccc(Cl)cc12 (stereo not given in full)
Second: COc1ccc(N2N=C(c3ccc4c(c3)OCO4)CC2c2cccc(NC(=O)CCNS(=O)(=O)c3ccc(Cl)cc3)c2)cc1 (stereo not given)
The growth of the first is lower: 41.5% for the first, 55.8% for the second.

Going from CCN(CC)c1ccc(/C=N/Nc2nc(-c3ccc(Br)cc3)cs2)c(O)c1 to CCCCSc1nc(NCCc2c[nH]c3ccccc23)c(C#N)c(-c2ccc(F)cc2)n1, the growth rises from 10.5% to 60.4%.

Compared with Cc1ccc(-c2nc(C#N)c(S(=O)(=O)N3CCN(S(=O)(=O)c4ccc(Cl)cc4)CC3)o2)cc1, Cc1cc(=O)oc2cc(OCCCCOc3ccc(/C=C/C(=O)Nc4ccccc4N)cc3)ccc12 is lower in growth: 109% for the first, 71.9% for the second.

First: COC(=O)/C=C/c1cccc2c1C(=O)NC(C)(c1cc3ccccc3oc1=O)N2 (stereo not given)
Second: C/C(=N\N=C1/C(=O)Nc2ccccc21)c1ccc2c(c1)Nc1ccccc1S2
The growth of the first is higher: 72.2% for the first, 63.5% for the second.

Compared with O=C(/C=C/c1ccc(O)c(O)c1)NC1CCOC1O (stereo not given), CC(/C=C1\SC(=S)N(CCCC(=O)NC(CC(C)C)C(=O)O)C1=O)=C\c1ccccc1 (stereo not given) is higher in growth: 109% for the first, 112% for the second.

Going from CC1(C)CC[C@]2(C(=O)O)CC[C@]3(C)C(=CCC4[C@@]5(C)C[C@@H](O)[C@@H]6OC(c7ccccc7Br)OC[C@@]6(C)C5CC[C@]43C)C2C1 (stereo not given in full) to CC(=O)OC[C@@]1(C)C2CC[C@]3(C)C(CC=C4C5CC(C)(C)CC[C@]5(C(=O)Nc5cccc(C)c5)CC[C@]43C)[C@@]2(C)C[C@@H](OC(C)=O)[C@@H]1OC(C)=O (stereo not given in full), the growth rises from 19.5% to 40.5%.

First: CCOC(=O)C(N=Nc1ccc(S(=O)(=O)N=C(N)N)cc1)C(C)=O (stereo not given)
Second: COc1ccc2[nH]cc(-c3nc(N)nnc3-c3cn(C)c4ncccc34)c2c1
The growth of the first is higher: 102% for the first, 39.4% for the second.

With C#C[C@]1(O)CC[C@H]2[C@@H]3CC=C4c5sc(-c6ccc(O)c(O)c6)nc5CC[C@]4(C)[C@H]3CC[C@@]21C the growth was -76.6% (active).
In the case of O=C(COc1ccc(NC(=O)Nc2ccc(Cl)c(Cl)c2)cc1)N=Nc1c(O)[nH]c2ccccc12, the growth is reported as -62% (active).
With Cc1ccc(C(=O)C(c2c[nH]c3ccccc23)c2c[nH]c3ccccc23)cc1 the growth was 0.879% (active).
With Cc1nc(Nc2ccccn2)sc1C(=O)CC(SCC(=O)Nc1ccc(Cl)cc1)c1ccccc1F (stereo not given) the growth was 2.15% (active).
With Cc1ccc(/C=C/c2n(Cc3ccc4ccccc4c3)c3ccccc3[n+]2Cc2ccc3ccccc3c2)cc1 the growth was -75.1% (active).
For Brc1ccc(-c2n(Cc3ccc4ccccc4c3)c(-c3ccccc3)c(-c3ccccc3)[n+]2Cc2ccc3ccccc3c2)cc1, the growth was -86% (active).
